Laboratory results taken from the supplement of paper PMC3898565.
± gives the uncertainty stated by the source.

Test system: U87
Experiment: cell viability relative to vehicle control; higher = less growth inhibition (less active)
Conditions: 10 µM; 72 h
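Also: viable cell number estimated from Alamar Blue fluorescence read at 560/90, part of a single-dose primary screen of an FDA-approved drug library.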

| Compound | cell viability [%] |
| --- | --- |
| COc1cc(C(=O)NS(=O)(=O)c2ccccc2C)ccc1Cc1cn(C)c2ccc(NC(=O)OC3CCCC3)cc12 | 104 ± 1.1 |
| CCC(C)n1ncn(-c2ccc(N3CCN(c4ccc(OCC5COC(Cn6cncn6)(c6ccc(Cl)cc6Cl)O5)cc4)CC3)cc2)c1=O (stereo not given) | 21.4 ± 2.1 |
| COc1ccc2c(c1)c(CC(=O)O)c(C)n2C(=O)c1ccc(Cl)cc1 [Indomethacin] | 105.6 ± 0.41 |
| O=[N+]([O-])c1cccc2cn[nH]c12 | 107 ± 1.1 |
| CCC(C)(C)N=C(NC#N)Nc1cccnc1 | 107 ± 1.1 |
| COCCCC/C(=N\OCCN)c1ccc(C(F)(F)F)cc1 [Fluvoxamine] | 106 ± 1.5 |
| CC1(C)C[C@@H]1C(=O)N/C(=C\CCCCSC[C@H](N)C(=O)O)C(=O)O | 129 ± 3.1 |
| CCC1=C(C)CN(C(=O)NCCc2ccc(S(=O)(=O)NC(=O)N[C@H]3CC[C@H](C)CC3)cc2)C1=O | 105 ± 2.2 |
| CN1CCN(C2=Nc3ccccc3Oc3ccc(Cl)cc32)CC1 [Loxapine] | 102 ± 1.6 |
| O=C(O)CCc1nc(-c2ccccc2)c(-c2ccccc2)o1 | 129 ± 2.2 |
| c1cnc(N2CCN(Cc3ccc4c(c3)OCO4)CC2)nc1 [Piribedil] | 108.4 ± 0.77 |
| COc1cc2nc(N3CCN(C(=O)C4CCCO4)CC3)nc(N)c2cc1OC (stereo not given) [Terazosin] | 100.6 ± 0.86 |
| CC(=O)OCC(=O)NCCCOc1cccc(CN2CCCCC2)c1 | 102 ± 1.4 |
| CCCc1nc(C)c2c(=O)nc(-c3cc(S(=O)(=O)N4CCN(CC)CC4)ccc3OCC)[nH]n12 | 107.7 ± 0.41 |
| OCCN1C[C@H](O)[C@@H](O)[C@H](O)[C@H]1CO | 123 ± 2.4 |
| O=C(O)/C=C/c1ccc(Cn2ccnc2)cc1 [ozagrel] | 104 ± 1.2 |
| O=C(O)C[C@H](O)C[C@H](O)/C=C/c1c(C2CC2)nc2ccccc2c1-c1ccc(F)cc1 | 28.6 ± 3.1 |
| Clc1cccc(Cl)c1NC1=NCCN1 | 108 ± 2.8 |
| CCOC(=O)N1CCC(=C2c3ccc(Cl)cc3CCc3cccnc32)CC1 | 102 ± 2.4 |
| Cc1c(O)cccc1C(=O)N[C@@H](CSc1ccccc1)[C@H](O)CN1C[C@H]2CCCC[C@H]2C[C@H]1C(=O)NC(C)(C)C | 102.1 ± 1 |

| Compound | cell viability [%] |
| --- | --- |
| Cc1cc2c(s1)Nc1ccccc1N=C2N1CCN(C)CC1 | 108 ± 1.7 |
| COC(=O)C1=C(C)NC(C)=C(C(=O)OC)C1c1ccccc1[N+](=O)[O-] | 105 ± 1.4 |
| CC(C)NCC(O)COc1ccc(COCCOC(C)C)cc1 (stereo not given) | 104 ± 2.4 |
| Cc1c(C(=O)NN2CCCCC2)nn(-c2ccc(Cl)cc2Cl)c1-c1ccc(I)cc1 | 106 ± 1.3 |
| CC(Oc1c(Cl)cccc1Cl)C1=NCCN1 (stereo not given) | 113 ± 11 |
| COc1cc(-c2ccc(=O)[nH]n2)ccc1OC(F)F | 111 ± 3.7 |
| O=C(NCCO[N+](=O)[O-])c1cccnc1 [Nicorandil] | 101 ± 2.2 |
| CNCC[C@H](Oc1cccc2ccccc12)c1cccs1 [Duloxetine] | 104 ± 1.9 |
| C=CC1=C(C(=O)O)N2C(=O)[C@@H](NC(=O)/C(=N\O)c3csc(N)n3)[C@H]2SC1 | 107 ± 1.5 |
| COCC1=C(C(=O)OC(C)OC(=O)OC(C)C)N2C(=O)[C@@H](NC(=O)/C(=N\OC)c3csc(N)n3)[C@H]2SC1 (stereo not given in full) | 106 ± 1.6 |
| O=c1c(O[C@@H]2O[C@H](CO)[C@@H](O)[C@H](O)[C@H]2O)c(-c2ccc(O)c(O)c2)oc2cc(O)cc(O)c12 [Isoquercitrin] | 104 ± 1.7 |
| CN1CCCC(n2nc(Cc3ccc(Cl)cc3)c3ccccc3c2=O)CC1 (stereo not given) | 99 ± 2.2 |
| COC1=C(OC)C(=O)C(CCCCCCCCCCO)=C(C)C1=O | 93.41 ± 0.38 |
| CC(C)[C@H]1CC[C@H](C(=O)N[C@H](Cc2ccccc2)C(=O)O)CC1 | 108 ± 1.6 |
| CC#C[C@]1(O)CC[C@H]2[C@@H]3CCC4=CC(=O)CCC4=C3[C@@H](c3ccc(N(C)C)cc3)C[C@@]21C | 105 ± 1.6 |
| CC(C(O)c1ccc(O)cc1)N1CCC(Cc2ccccc2)CC1 (stereo not given) [Ifenprodil] | 99.5 ± 1.3 |
| CC[C@@]1(O)C(=O)OCc2c1cc1n(c2=O)Cc2cc3c(CN(C)C)c(O)ccc3nc2-1 | 24.1 ± 2 |
| CN(CCCN1c2ccccc2CCc2ccccc21)CC(=O)c1ccc(Cl)cc1 | 107 ± 2.2 |
| CC[C@H]1OC(=O)[C@H](C)[C@@H](O[C@H]2C[C@@](C)(OC)[C@@H](O)[C@H](C)O2)[C@H](C)[C@@H](O[C@@H]2O[C@H](C)C[C@H](N(C)C)[C@H]2O)[C@](C)(OC)C[C@@H](C)C(=O)[C@H](C)[C@@H](O)[C@]1(C)O | 107 ± 1.2 |
| CC(C)Oc1ccc2c(=O)c(-c3ccccc3)coc2c1 | 101 ± 2.6 |
